Screening data (PubChem BioAssay)
KinaseGlo FLuc: Counterscreen for Luciferase (Kinase-Glo TM) Inhibition; Potency, µM (series often up to 38.3 µM), for inactives: at the highest dose activity change, negative = inhibition, actives largely listed as inhibitors; Kinase-Glo luciferase, ATP luminescence, 8 min; Luciferin 4-monooxygenase (Photuris pensylvanica), Q27757; 200,000 tested, 0.28% active; also: % is scaled to controls: 0 for no effect and ±100 for the full control effect; nearly all actives have a fitted effect of over 60% in size
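Light output from Kinase-Glo luciferase with luciferin and 10 uM ATP in 50 mM imidazole pH 7.2, KCl, MgCl2, Tween 20, BSA; compound pin-delivered, 8-min ambient incubation, then luminescence read.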
NPC1 promoter act: qHTS Assay for NPC1 Promoter Activators; 320,000 tested, 2.4% active; Huh7 NPC1 promoter luciferase reporter, 24 h; Potency, µM (top dose mostly 9.22 µM), without a hit: at the highest dose activation, actives largely listed as activators; also: % of control where 0% means no effect; nearly all actives have a fitted effect of over 60% in size
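In 1536-well qHTS, Huh7 cells harboring an NPC1 promoter–luciferase construct received compound for 24 h; activation was quantified by luminescence following luciferase reagent addition.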
Rab9 promoter act: qHTS Assay for Rab9 Promoter Activators | 320,000 tested, 2.8% active | Potency, µM (top dose mostly 9.22 µM), for inactives: top-dose activation, negative = inhibition, hits mostly activators | Huh7 Rab9 promoter-luciferase reporter, luminescence, 24 h | AID 485297, 2010; also: % of control where 0% means no effect; nearly all actives have a fitted effect of over 60% in size
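Huh7 cells stably carrying a Rab9 promoter-luciferase reporter, 1500 cells per well in OP-MEM I with 10% FBS, treated with compound 24 hours at 37C. Luciferase activity read by luminescence after 10 minutes with Amplite reagent.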
FLuc modulator: qHTS profiling assay for firefly luciferase inhibitor/activator using purifed enzyme and Km concentrations of substrates (counterscreen for miR-21 project); Luciferin 4-monooxygenase (Photinus pyralis), P08659; purified FLuc, Km substrates, luminescence inhibition; Potency, µM (highest dose often 57.5 µM), for the others: at the top dose activity change, negative = inhibition, most hits filed as inhibitors; 360,000 tested, 6.9% active;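 also: plate controls were vehicle for no effect and reference inhibitor for full effect; nearly all actives have a fitted effect of over 55% in size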
Target sequence (P08659 whole entry, looked up): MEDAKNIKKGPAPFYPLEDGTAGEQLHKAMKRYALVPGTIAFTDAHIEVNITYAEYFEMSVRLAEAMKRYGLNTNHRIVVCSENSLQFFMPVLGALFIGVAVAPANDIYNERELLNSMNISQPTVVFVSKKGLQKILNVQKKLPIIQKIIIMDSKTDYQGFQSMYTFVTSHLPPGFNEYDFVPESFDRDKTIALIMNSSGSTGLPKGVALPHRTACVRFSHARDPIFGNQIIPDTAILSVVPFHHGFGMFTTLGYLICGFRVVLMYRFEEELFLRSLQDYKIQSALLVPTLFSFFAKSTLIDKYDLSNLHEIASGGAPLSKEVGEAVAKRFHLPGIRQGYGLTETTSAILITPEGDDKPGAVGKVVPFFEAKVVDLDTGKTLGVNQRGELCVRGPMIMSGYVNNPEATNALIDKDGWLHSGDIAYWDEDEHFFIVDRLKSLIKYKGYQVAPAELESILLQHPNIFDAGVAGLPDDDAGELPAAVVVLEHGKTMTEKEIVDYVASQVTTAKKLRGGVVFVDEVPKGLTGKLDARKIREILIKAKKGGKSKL
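Biochemical qHTS of compounds, final roughly 60 µM downward over six points, against 10 nM purified firefly luciferase using Km concentrations of substrates (10 uM D-luciferin, 10 uM ATP) in Tris acetate pH 7.5 buffer; luminescence output.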
ELG1 genotoxic: qHTS screen for small molecules that induce genotoxicity in human embryonic kidney (HEK293T) cells expressing luciferase-tagged ELG1; HEK293T ELG1-luciferase reporter, luminescence, 16 h; Potency, µM (titrated, usually from 46 µM), without a hit: top-dose activity change, positive = activation, most hits filed as activators; 330,000 tested, 1.3% active; also: % of control where 0% means no effect; nearly all actives have a fitted effect of over 60% in size
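Quantitative HTS format in 1536-well plates. HEK293T ELG1-luciferase reporter cells receive test compound and are incubated 16 hr at 37 °C, 5% CO2; ONE-Glo added, 30 min room temperature, then luminescence read.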
SMN2 splice enh: qHTS Assay for Enhancers of SMN2 Splice Variant Expression | Potency, µM (top dose mostly 46.1 µM), inactives show top-dose activity change, positive = activation, most hits filed as activators | 210,000 tested, 2.8% active | HEK293 SMN2-luciferase splicing reporter, luminescence, 30-36 h; also: % of control where 0% means no effect; nearly all actives have a fitted effect of over 55% in size
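HEK293 cells carry an SMN2 minigene-luciferase reporter in which exon 7 inclusion puts luciferase in frame. Cells were seeded at 2000 cells/well, attached for 10-12 hours, then exposed to compounds for 30-36 hours at 37C before ONE-Glo luminescence.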
* marks the source's active call; other numbers are inactive results; ? = inconclusive; nt = no result shown; [ ] = dose if it differs, or a comment. Rows were chosen to be rich in hits. Some 7.5% of all compounds tested hit in one or more screens of this group. Calls follow the shape of the dose curve; as a rule, active = well fitted curve in the direction sought with a large enough effect; inconclusive = small, poorly fitted or top-dose-only effect, or another doubt; inactive = no such curve, though single readings can be large; an effect the other way counts as inactive or inconclusive. Potency is read from the fitted curve at half-maximal effect.

SMILES	KinaseGlo FLuc	NPC1 promoter act	Rab9 promoter act	FLuc modulator	ELG1 genotoxic	SMN2 splice enh
CC(Sc1nc(N)cc(N)n1)C(=O)Nc1ccc(N2CCOCC2)cc1 (stereo unspecified)	nt	0%	-1%	-12%	1%	nt
O=C(CSc1nnc(SCc2ccccc2)s1)N/N=C/c1ccc(Cl)cc1Cl	-1%	1%	-3%	0%	5%	7%
S=C(c1ccc(-c2cc(Cl)ccc2Cl)o1)N1CCOCC1	-2%	1%	-3%	?	0%	-16%
Cc1ccc(S(=O)(=O)Nc2ccc3c(c2)c(C(=O)OC(C)C)c(C)n3S(=O)(=O)c2ccc(C)cc2)cc1	nt	nt	nt	-1%	nt	-15%
CCN1c2ccccc2-n2cccc2C12CCN(C(=O)Nc1ccccc1Br)CC2	nt	nt	nt	-11%	nt	nt
O=C1/C(=C/c2cccs2)N=C(c2cccs2)N1Nc1ccccc1	1%	-3%	10%	24µM*	2%	-7%
CCC(=O)Nc1ccc2c(c1)OCCO2	3%	-5%	0%	-1%	1%	-2%
CN(CC(=O)Nc1ccccc1Br)C(=O)CCC1CCCC1	nt	?	?	19µM*	?	nt
COc1ccccc1C1c2c(-c3ccc(Cl)cc3)n[nH]c2C(=O)N1c1ccc(C)cc1 (stereo unspecified)	nt	nt	nt	1%	nt	-21%
COc1cc(/C=N/NC(=O)c2ccc(N(C)S(=O)(=O)c3ccccc3)cc2)cc(OC)c1OC	0%	0%	-12%	-2%	-7%	-9%
COc1ccc(C)cc1NC(=O)c1cc2c(s1)CCC2	-5%	1%	?	15µM*	13%	?
Cc1ccc(-c2cc(C(=O)OCC(=O)c3ccccc3)c3cccc(Cl)c3n2)cc1	nt	nt	nt	-4%	nt	-11%
Cc1[nH]c2ccc(C(=O)N3CCN(Cc4ccccc4)CC3)cc2c1C	nt	16%	3%	6µM*	2%	nt
N/C(=N\OC(=O)c1cccc2ccccc12)c1cccnc1	-5%	20%	28%	12µM*	?	nt
COc1ccc2[nH]c3c(NCc4ccco4)ncnc3c2c1	-6%	?	4µM*	9.5µM*	9%	2%
Fc1ccc(CSc2nc3ccccc3[nH]2)cc1	-16%	2.8µM*	1.4µM*	4.8µM*	?	11µM*
Cc1cccc(/C(N)=N/OC(=O)c2cccnc2)c1	-28%	?	4µM*	9.5µM*	?	nt
COC(=O)C(CC(=O)c1ccccc1)CC(=O)c1ccccc1	nt	15%	0%[1.84 µM]	?	12%	nt
CCOc1ccc(CC(=O)Nc2sc(Cc3ccccc3)c(C)c2C(N)=O)cc1OCC	2%	-1%	-1%	-6%	-2%	-2%
COc1ccccc1C(=O)Nc1cccc(OCc2cc(=O)n3c(C)csc3n2)c1	nt	nt	nt	?	nt	-5%
NS(=O)(=O)c1ccc(CNC(=O)/C=C/c2ccc(Cl)c(Cl)c2)cc1	1%	-3%	-1%	-2%	1%	-5%
O=C(NCCC1=CCCCC1)c1cnccn1	-1%	?	3.2µM*	?	15µM*	11µM*
CNC(=S)/N=C(/Nc1ccccc1)c1ccccc1	6%	-2%	-5%	-19%	-7%	-17%
O=C(N/N=C/c1ccc(OCc2ccccc2)cc1)c1cccs1	-2%	?	?	-12%	8%	0%
CCOC(=O)c1c(C)[nH]c(C(=O)CSc2ccccc2)c1C	nt	0.56µM*	0.4µM*	0.54µM*	0.65µM*	nt
SMILES	KinaseGlo FLuc	NPC1 promoter act	Rab9 promoter act	FLuc modulator	ELG1 genotoxic	SMN2 splice enh
Cc1cc(C)c2nc(N3CCCC(C(=O)NCCN4CCOCC4)C3)sc2c1 (stereo unspecified)	-7%	?	9%	13µM*	?	16µM*
CCn1c2ccc(Cl)cc2c2nc3ccccc3nc21	-2%	-5%	7%	?	0%	-11%
CC(C)c1nc(-c2ccc([N+](=O)[O-])cc2)cs1	0%	11%	20%	17µM*	8%	13%
Nn1c(SCC(=O)Nc2nnc(-c3ccccc3)o2)nnc1C1CC1	nt	11%	-2%	8.5µM*	-1%	nt
CCCC(/C=C/c1ccc(OC(C)=O)cc1)=C1/c2ccccc2C(=O)N1c1ccccc1	nt	-1%	-4%	2%	0%	nt
COc1ccc2cc3c(N)c(C(=O)N4CCCC4)sc3nc2c1	-6%	1.8µM*	1.4µM*	2.7µM*	?	11µM*
CCOC(=O)CC1c2cc(OCC)c(OCC)cc2CCN1C(=O)Nc1cccc(Cl)c1 (stereo unspecified)	nt	nt	nt	2%	nt	nt
Cc1ccc2nc(-c3ccc(N4C(=O)CC(N5CCN(CCO)CC5)C4=O)cc3)sc2c1 (stereo unspecified)	-3%	11%	10%	8.5µM*	?	18%
c1coc(-c2nc3n(n2)C2(CCCCC2)[C@@H]2CCCC[C@@H]2N3)c1	nt	nt	nt	0%	nt	nt
COc1ccccc1NC(=O)CSc1nnc(NC(=O)Nc2ccc(C)cc2)s1	nt	nt	nt	2.1µM*	nt	nt
Cc1ccc(C(=O)NC(=S)NCC(=O)c2ccccc2)cc1	-4%	14%	25%	?	5%	25%
COc1ccc(OCC(=O)N/N=C(\C)c2ccc(-n3ccnc3)cc2)cc1	-4%	1%	-3%	6µM*	0%	-19%
CC(=O)c1ccc(NC(=O)CCc2c(C)nn(-c3ccc4nncn4n3)c2C)cc1	nt	nt	nt	-4%	nt	nt
CCOc1ccc2c(c1)c(=O)c(C(=O)c1ccc(CC)cc1)cn2CC(=O)Nc1ccc2c(c1)OCCO2	nt	nt	nt	-1%	nt	-23%
CCc1ccc(NC(=O)c2ccc(NS(=O)(=O)c3c(C)noc3C)cc2)cc1	nt	nt	nt	?	nt	1%
Cc1cc(C)n(-c2nc3cc(Cl)ccc3nc2N2CCN(c3ccccc3F)CC2)n1	nt	nt	nt	-12%	nt	nt
Cc1cc(-c2csc(NC(=O)c3cc4ccccc4o3)n2)c(C)n1C	-2%	13%	23%	9.5µM*	6%	2%
CCSc1ncc(Cl)c(C(=O)Nc2nc3ccc(OC)cc3s2)n1	nt	nt	nt	-7%	nt	-4%
COc1ccc2c(c1OC)C(=O)N1c3ccccc3C(=O)OC21 (stereo unspecified)	-1%	nt	nt	nt	nt	-6%
O=C(C#Cc1ccccc1)c1cccc([N+](=O)[O-])c1	18%	1%	0%	11µM*	10%	-30%
CCC(=O)Nc1cccc(-c2cn3cccc(C)c3n2)c1	nt	?	?	7.6µM*	12%	nt
